# Source: PubChem BioAssay (NCI)
# The panel holds about 79,000 compounds, 15% with a hit somewhere; the sample as a whole holds those more often. A number with no mark means an inactive call. The source made the active and inactive calls. No stated cut-off is given here; in the data, active means growth inhibition above about 70%; inactive means the rest.
# What was measured:
# [1] = NCI Yeast Anticancer Drug Screen. Data for the rad52 strain (AID 147);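 further: 0% = growth of vehicle-treated control cultures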; settings: S. cerevisiae rad52 mutant growth inhibition, hits give high values
# Method in brief: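 Here a repair-compromised yeast strain receives each compound; its growth is then quantified and normalised to vehicle-only controls.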
# [2] = NCI Yeast Anticancer Drug Screen. Data for the wt1 strain (AID 149);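 further: 0% = growth of vehicle-treated wt1 cultures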; settings: S. cerevisiae wt1 strain (SPY 50644) growth inhibition, hits give high values
# Method in brief: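 wt1 yeast, compound-treated; % growth inhibition vs vehicle control.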
# [3] = NCI Yeast Anticancer Drug Screen. Data for the rad50EPP+ strain (AID 151);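 further: 0% = growth of vehicle-treated control cultures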; settings: S. cerevisiae rad50 mutant strain, hits give high values
# Method in brief: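 Read-out is yeast growth inhibition relative to vehicle; cells used were the rad50EPP+ strain.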
# [4] = NCI Yeast Anticancer Drug Screen. Data for the mgt1 strain (AID 153); settings: S. cerevisiae mgt1 mutant growth inhibition, hits give high values
# Method in brief: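 Measured: inhibition of mgt1 yeast growth by compound, normalized to vehicle-treated cultures.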
# [5] = NCI Yeast Anticancer Drug Screen. Data for the rad50 strain (AID 155);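 further: 0% = growth of vehicle-only cultures of the same strain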; settings: S. cerevisiae rad50 strain growth inhibition, hits give high values
# Method in brief: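 Genetically altered yeast (DNA repair pathway); compound treatment; growth inhibition vs vehicle ctrl.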
# [6] = NCI Yeast Anticancer Drug Screen. Data for the mec2-1 strain (AID 157); settings: S. cerevisiae mec2-1 strain, hits give high values
# Method in brief: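 Using mec2-1 yeast: add compound, measure growth, express inhibition versus vehicle-treated cultures.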
# [7] = NCI Yeast Anticancer Drug Screen. Data for the rad14 strain (AID 159);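 further: 0% = growth of vehicle-treated control cultures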; settings: S. cerevisiae rad14 strain growth inhibition, hits give high values
# Method in brief: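 Test compounds were applied to a repair-deficient yeast strain. Its growth was then compared with that of cultures given vehicle alone, and inhibition was expressed relative to those controls.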
# [8] = NCI Yeast Anticancer Drug Screen. Data for the sgs1 mgt1 strain (AID 161);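 further: 0% = growth of cultures given vehicle only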; settings: S. cerevisiae sgs1 mgt1 strain, hits give high values
# Method in brief: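 Yeast cells carrying a defined DNA-repair defect were exposed to test compounds. Growth inhibition was measured relative to vehicle-treated controls.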
# [9] = NCI Yeast Anticancer Drug Screen. Data for the CLN2oe strain (AID 163);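 further: 0% = growth of vehicle-only control cultures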; settings: S. cerevisiae CLN2oe strain, hits give high values
# Method in brief: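 Whole-cell yeast growth assay. A strain engineered for altered cell-cycle control received compound, and inhibition relative to vehicle-treated cultures was recorded.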
# [10] = NCI Yeast Anticancer Drug Screen. Data for the cln2 rad14 strain (AID 165);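 further: 0% = growth equal to vehicle treated cultures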; settings: S. cerevisiae cln2 rad14 strain, hits give high values
# Method in brief: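 Yeast strain cln2 rad14, bearing defects in cell cycle control and DNA repair, serves as the test system; values reflect growth inhibition compared with vehicle.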
# [11] = NCI Yeast Anticancer Drug Screen. Data for the wt2 strain (AID 169);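 further: 0% = growth of vehicle-treated yeast cultures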; settings: S. cerevisiae wt2 strain growth inhibition, hits give high values
# Method in brief: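 Treated yeast vs. vehicle-treated yeast: growth inhibition determined.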
# [12] = NCI Yeast Anticancer Drug Screen. Data for the mlh1 strain (AID 171);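 further: 0% = growth of vehicle-treated control cultures of the same strain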; settings: S. cerevisiae mlh1 strain growth inhibition, hits give high values
# Method in brief: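 A yeast strain with a defined genetic lesion serves as the test organism. Cultures receive compound or vehicle, and growth is measured.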
# [13] = NCI Yeast Anticancer Drug Screen. Data for the sgs1 strain (AID 173);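 further: 0% = growth of vehicle-only control cultures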; settings: S. cerevisiae sgs1 mutant, hits give high values
# Method in brief: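 A genetically defined yeast mutant is incubated with the test compound, and its growth is compared to that of the same strain given vehicle.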
# [14] = NCI Yeast Anticancer Drug Screen. Data for the mlh1 rad18 strain (AID 175); settings: S. cerevisiae mlh1 rad18 strain growth inhibition, hits give high values
# Method in brief: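 Steps: expose repair-defective yeast to compound; measure growth; express inhibition against vehicle-treated controls.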
# [15] = NCI Yeast Anticancer Drug Screen. Data for the rad18 strain (AID 177); settings: S. cerevisiae rad18 mutant growth inhibition, hits give high values
# Method in brief: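 Measured value is growth inhibition of a yeast strain bearing a DNA repair alteration, referenced to vehicle-treated cells.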
# [16] = NCI Yeast Anticancer Drug Screen. Data for the bub3 strain (AID 167); settings: S. cerevisiae bub3 mutant strain, hits give high values
# Method in brief: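 Yeast carrying a defined mutation is treated with each compound, and growth is compared with that of vehicle-exposed cells to give inhibition.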
# [17] = at 5.0 µM (retest, dose inferred, filed as 0.5)
# [18] = at 50.0 µM (retest, dose inferred, filed as 5.0)
compound,measurement,setting,value
CCCS(=O)(=O)Nc1ccc(Nc2c3ccccc3nc3ccccc23)c(OC)c1,growth inhibition,[1]; at 1.2 µM,20%
same,growth inhibition,[1]; at 3.7 µM,64%
same,growth inhibition,[1]; at 11.0 µM,82% (active)
same,growth inhibition,[1]; at 33.0 µM,87% (active)
same,growth inhibition,[1]; at 100.0 µM,93% (active)
same,growth inhibition,[2]; at 1.2 µM,-70%
same,growth inhibition,[2]; at 3.7 µM,-55%
same,growth inhibition,[2]; at 11.0 µM,-64%
same,growth inhibition,[2]; at 33.0 µM,-35%
same,growth inhibition,[2]; at 100.0 µM,66%
same,growth inhibition,[3]; at 1.2 µM,-32%
same,growth inhibition,[3]; at 3.7 µM,-21%
same,growth inhibition,[3]; at 11.0 µM,-20%
same,growth inhibition,[3]; at 33.0 µM,16%
same,growth inhibition,[3]; at 100.0 µM,69%
same,growth inhibition,[4]; at 1.2 µM,-21%
same,growth inhibition,[4]; at 3.7 µM,-64%
same,growth inhibition,[4]; at 11.0 µM,-52%
same,growth inhibition,[4]; at 33.0 µM,-10%
same,growth inhibition,[4]; at 100.0 µM,73% (active)
same,growth inhibition,[5]; at 1.2 µM,14%
same,growth inhibition,[5]; at 3.7 µM,59%
same,growth inhibition,[5]; [17],79% (active)
same,growth inhibition,[5]; at 11.0 µM,84% (active)
same,growth inhibition,[5]; at 33.0 µM,90% (active)
same,growth inhibition,[5]; [18],98% (active)
same,growth inhibition,[5]; at 50.0 µM,7.1%
same,growth inhibition,[5]; at 100.0 µM,91% (active)
same,growth inhibition,[6]; at 1.2 µM,-59%
same,growth inhibition,[6]; at 3.7 µM,-88%
same,growth inhibition,[6]; [17],2%
same,growth inhibition,[6]; at 11.0 µM,-60%
same,growth inhibition,[6]; at 33.0 µM,33%
same,growth inhibition,[6]; [18],99% (active)
same,growth inhibition,[6]; at 50.0 µM,12.8%
same,growth inhibition,[6]; at 100.0 µM,85% (active)
same,growth inhibition,[7]; at 1.2 µM,-62%
same,growth inhibition,[7]; at 3.7 µM,-61%
same,growth inhibition,[7]; at 11.0 µM,-43%
same,growth inhibition,[7]; at 33.0 µM,-16%
same,growth inhibition,[7]; at 100.0 µM,66%
same,growth inhibition,[8]; [17],36%
same,growth inhibition,[8]; [18],99% (active)
same,growth inhibition,[8]; at 50.0 µM,82.8% (active)
same,growth inhibition,[9]; at 1.2 µM,-9%
same,growth inhibition,[9]; at 3.7 µM,-14%
same,growth inhibition,[9]; at 11.0 µM,-11%
same,growth inhibition,[9]; at 33.0 µM,21%
same,growth inhibition,[9]; at 100.0 µM,67%
same,growth inhibition,[10]; [17],34%
same,growth inhibition,[10]; [18],98% (active)
same,growth inhibition,[10]; at 50.0 µM,52%
same,growth inhibition,[11]; at 1.2 µM,-37%
same,growth inhibition,[11]; at 3.7 µM,-40%
same,growth inhibition,[11]; at 11.0 µM,-41%
same,growth inhibition,[11]; at 33.0 µM,-10%
same,growth inhibition,[11]; at 100.0 µM,69%
same,growth inhibition,[12]; at 1.2 µM,-85%
same,growth inhibition,[12]; at 3.7 µM,-74%
same,growth inhibition,[12]; at 11.0 µM,-45%
same,growth inhibition,[12]; at 33.0 µM,9%
same,growth inhibition,[12]; at 100.0 µM,74% (active)
same,growth inhibition,[13]; at 1.2 µM,-45%
same,growth inhibition,[13]; at 3.7 µM,-47%
same,growth inhibition,[13]; at 11.0 µM,-41%
same,growth inhibition,[13]; at 33.0 µM,7%
same,growth inhibition,[13]; at 100.0 µM,77% (active)
same,growth inhibition,[14]; [17],66%
same,growth inhibition,[14]; [18],98% (active)
same,growth inhibition,[14]; at 50.0 µM,29.4%
same,growth inhibition,[15]; at 1.2 µM,-58%
same,growth inhibition,[15]; at 3.7 µM,-63%
same,growth inhibition,[15]; at 11.0 µM,-43%
same,growth inhibition,[15]; at 33.0 µM,-10%
same,growth inhibition,[15]; at 100.0 µM,75% (active)
CCCCCCCCCCNC(=O)OCC,growth inhibition,[1]; at 1.2 µM,0%
same,growth inhibition,[1]; at 3.7 µM,1%
same,growth inhibition,[1]; at 11.0 µM,11%
same,growth inhibition,[1]; at 33.0 µM,37%
same,growth inhibition,[1]; at 100.0 µM,98% (active)
same,growth inhibition,[2]; at 1.2 µM,-3%
same,growth inhibition,[2]; at 3.7 µM,-5%
same,growth inhibition,[2]; at 11.0 µM,-4%
same,growth inhibition,[2]; at 33.0 µM,4%
same,growth inhibition,[2]; at 100.0 µM,98% (active)
same,growth inhibition,[3]; at 1.2 µM,1%
same,growth inhibition,[3]; at 3.7 µM,9%
same,growth inhibition,[3]; at 11.0 µM,28%
same,growth inhibition,[3]; at 33.0 µM,68%
same,growth inhibition,[3]; at 100.0 µM,81% (active)
same,growth inhibition,[4]; at 1.2 µM,-2%
same,growth inhibition,[4]; at 3.7 µM,-11%
same,growth inhibition,[4]; at 11.0 µM,4%
same,growth inhibition,[4]; at 33.0 µM,28%
same,growth inhibition,[4]; at 100.0 µM,99% (active)
same,growth inhibition,[5]; at 1.2 µM,1%
same,growth inhibition,[5]; at 3.7 µM,9%
same,growth inhibition,[5]; [17],1%
same,growth inhibition,[5]; at 11.0 µM,24%
same,growth inhibition,[5]; at 33.0 µM,40%
same,growth inhibition,[5]; [18],22%
same,growth inhibition,[5]; at 50.0 µM,84.5% (active)
same,growth inhibition,[5]; at 100.0 µM,99% (active)
same,growth inhibition,[6]; at 1.2 µM,-7%
same,growth inhibition,[6]; at 3.7 µM,-5%
same,growth inhibition,[6]; [17],-7%
same,growth inhibition,[6]; at 11.0 µM,-6%
same,growth inhibition,[6]; at 33.0 µM,7%
same,growth inhibition,[6]; [18],28%
same,growth inhibition,[6]; at 50.0 µM,93.5% (active)
same,growth inhibition,[6]; at 100.0 µM,100% (active)
same,growth inhibition,[7]; at 1.2 µM,-4%
same,growth inhibition,[7]; at 3.7 µM,-4%
same,growth inhibition,[7]; at 11.0 µM,-3%
same,growth inhibition,[7]; at 33.0 µM,8%
same,growth inhibition,[7]; at 100.0 µM,99% (active)
same,growth inhibition,[8]; [17],-2%
same,growth inhibition,[8]; [18],56%
same,growth inhibition,[8]; at 50.0 µM,83.7% (active)
same,growth inhibition,[10]; [17],-55%
same,growth inhibition,[10]; [18],15%
same,growth inhibition,[10]; at 50.0 µM,98.3% (active)
same,growth inhibition,[16]; at 1.2 µM,2%
same,growth inhibition,[16]; at 3.7 µM,-18%
same,growth inhibition,[16]; [17],-21%
same,growth inhibition,[16]; at 11.0 µM,9%
same,growth inhibition,[16]; at 33.0 µM,8%
same,growth inhibition,[16]; [18],4%
same,growth inhibition,[16]; at 50.0 µM,95.3% (active)
same,growth inhibition,[16]; at 100.0 µM,99% (active)
same,growth inhibition,[11]; at 1.2 µM,-3%
same,growth inhibition,[11]; at 3.7 µM,-3%
same,growth inhibition,[11]; at 11.0 µM,1%
same,growth inhibition,[11]; at 33.0 µM,38%
same,growth inhibition,[11]; at 100.0 µM,99% (active)
same,growth inhibition,[13]; at 1.2 µM,-1%
same,growth inhibition,[13]; at 3.7 µM,-1%
same,growth inhibition,[13]; at 11.0 µM,7%
same,growth inhibition,[13]; at 33.0 µM,59%
same,growth inhibition,[13]; at 100.0 µM,99% (active)
same,growth inhibition,[14]; [17],-15%
same,growth inhibition,[14]; [18],68%
same,growth inhibition,[14]; at 50.0 µM,95% (active)
same,growth inhibition,[15]; at 1.2 µM,0%
same,growth inhibition,[15]; at 3.7 µM,1%
same,growth inhibition,[15]; at 11.0 µM,18%
same,growth inhibition,[15]; at 33.0 µM,11%
same,growth inhibition,[15]; at 100.0 µM,99% (active)
